Where “and” joins values, the source holds several entries; their conditions need not be identical. Equal entries are not always repeated. Values without a mark were called inactive. Inconclusive results are not listed. Calls of active or inactive are those of the source. Unless noted, the call rests on the fitted dose curve; in most records, active means well fitted curve in the direction sought with a large enough effect in the repeat runs; inconclusive means weak or mixed curves; inactive means no such curve, though single readings can be large; an effect the other way counts as inactive or inconclusive.

The values below come from PubChem BioAssay (Tox21).

Experiment [1] concerns the target Progesterone receptor (Homo sapiens) (UniProt P06401). Briefly: qHTS assay to identify small molecule antagonists of the progesterone receptor (PR) signaling pathway (AID 1346795; active means well fitted inhibition curve with a large enough effect in the signal ratio in the repeat runs, not every such curve was filed as active; the % refers to the signal ratio). The method, boiled down: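 Antagonist mode with agonist R5020 at 1 nM final and 16 hr incubation at 37C. Reporter was beta-lactamase driven by UAS in HEK293T (PR-UAS-bla), 2% charcoal-stripped serum; signal from LiveBLAzer FRET substrate, 2 hr at room temperature.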

A short description of experiment [2]: qHTS assay to identify small molecule antagonists of the progesterone receptor (PR) signaling pathway - cell viability counter screen (AID 1346798). Further: series mostly up to about 92 µM; nearly all actives have a fitted effect of over 50% in size. Summed up: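 Cytotoxicity read as CellTiter-Glo luminescence (30 min, room temperature) in the same wells as the beta-lactamase readout. HEK293T PR-UAS-bla cells in charcoal-stripped 2% FBS received compound and R5020, then 16 h at 37C, 5% CO2.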

Experiment [3] can be described thus: qHTS assay to identify small molecule antagonists of the TGF-beta/Smad signaling pathway - cell viability counter screen (AID 1346824). Further: nearly all actives have a fitted effect of over 50% in size. Summed up:
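SBE-bla HEK 293T cells were plated overnight at 37 C, then given compounds in DMSO plus TGF-beta1 (added as 0.25 ng/mL solution) for 5 hr. After the bla read, CellTiter-Glo was added to the same wells and luminescence read after 30 min at room temperature.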

Experiment [4] can be described thus: qHTS assay to identify small molecule agonists of the TGF-beta/Smad signaling pathway - cell viability counter screen (AID 1346829). Further: top concentration of the series differs between compounds; nearly all actives have a fitted effect of over 45% in size. The method, boiled down:
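After overnight seating at 37 C and 5% CO2, reporter cells got compounds for 5 hr and FRET substrate for 2 hr; cell viability then came from CellTiter-Glo luminescence.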
A general note: Quantitative high-throughput screening tests each substance at several concentrations.

Experiment [5] can be described thus: qHTS assay to identify small molecule agonists of the TGF-beta/Smad signaling pathway (AID 1346859; active means well fitted activation curve with a large enough effect in the signal ratio in the repeat runs, not every such curve was filed as active; the % refers to the signal ratio; further: series mostly up to about 77 µM). The method, boiled down: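 Fluorescence (ex 405 nm; em 460 and 530 nm) was read 2 h after LiveBLAzer FRET substrate at RT. The preceding compound treatment of overnight-plated SBE-bla HEK293T cells lasted 5 h at 37 C.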
The target of experiment [6] is Thyrotropin-releasing hormone receptor (Homo sapiens) (UniProt P34981). In words: qHTS assay to identify small molecule antagonists of the thyrotropin-releasing hormone receptor (TRHR) signaling pathway (AID 1346877; active means well fitted inhibition curve with a large enough effect in the repeat runs, not every such curve was filed as active; further: series mostly up to about 51 µM). Summed up: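 Calcium signal in dye-loaded TRHR/HEK293 cells; compounds added 5 min before TRH (1 nM final); fluorescence monitored 3 min at 1 s steps.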
Thyrotropin-releasing hormone receptor (Homo sapiens), sequence (P34981 whole entry, looked up): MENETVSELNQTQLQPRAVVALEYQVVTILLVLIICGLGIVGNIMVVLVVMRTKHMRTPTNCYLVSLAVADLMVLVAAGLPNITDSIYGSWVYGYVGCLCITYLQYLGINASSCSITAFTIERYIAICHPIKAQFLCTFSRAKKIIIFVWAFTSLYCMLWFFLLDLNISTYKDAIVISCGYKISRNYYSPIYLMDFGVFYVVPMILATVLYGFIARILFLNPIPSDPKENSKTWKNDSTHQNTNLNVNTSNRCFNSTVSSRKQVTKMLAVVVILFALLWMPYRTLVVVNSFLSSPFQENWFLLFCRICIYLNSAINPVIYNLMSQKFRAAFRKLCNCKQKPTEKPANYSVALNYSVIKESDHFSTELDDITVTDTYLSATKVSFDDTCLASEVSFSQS

Experiment [7] shares this target. Briefly: qHTS assay to identify small molecule agonists of the thyrotropin-releasing hormone receptor (TRHR) signaling pathway (AID 1346891; calls by dose curve; further: series mostly up to about 58 µM). The method, boiled down:
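Agonist-mode intracellular calcium readout: kinetic fluorescence over 3 min at 1 s intervals after compound addition to TRHR-HEK293 cells (18 h seeded, 2 h dye-loaded at 37 C). Fifteen concentrations, triplicates.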

Experiment [8] can be described thus: Human pregnane X receptor (PXR) small molecule agonists, qHTS cell viability counter screen (AID 1346977). Further: nearly all actives have a fitted effect of over 50% in size. Summed up: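 Same-well viability read: CellTiter-Fluor added after 23 hr compound exposure, fluorescence measured 1 hr later. Cells were PXR-Luc HepG2 seeded at 2,000/well in 5% charcoal-stripped FBS medium, rested 5 hr before dosing at 37 C.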
Experiment [9] in a line: Caspase-3/7 induction in HepG2 cells by small molecules, qHTS assay (AID 1346978). Further: nearly all actives have a fitted effect of over 15% in size. The method, boiled down: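 Wild-type HepG2 cells (2,000/well) were settled 5 h at 37 C, 5% CO2, then exposed to compounds in DMSO for 17 h. Caspase-3/7 activity was read by luminescence 30 min after adding Caspase-Glo 3/7 reagent at room temperature.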
A short description of experiment [10]: Caspase-3/7 induction in CHO-K1 cells by small molecules, qHTS assay (AID 1346980). Further: nearly all actives have a fitted effect of over 15% in size. The method, boiled down: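 Wild-type cells were seeded at 1,500 per well and settled 5 hr at 37 C, 5% CO2, then exposed to DMSO-dissolved compounds for 17 hr. Caspase-Glo 3/7 reagent was added, and luminescence was read after 30min at room temperature.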
Experiment [11] can be described thus: Caspase-3/7 induction in HepG2 cells by small molecules, qHTS cell viability counter screen (AID 1346981). Further: series mostly up to about 92 µM; nearly all actives have a fitted effect of over 30% in size. The method, boiled down:
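After a 5-hr attachment period at 37 C and 5% CO2, wild-type HepG2 cells received compounds in DMSO. Sixteen hours later CellTiter-Fluor was dispensed and the fluorescent signal quantified after a further hour.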

Experiment [12] deals with Nuclear receptor subfamily 1 group I member 2 (Homo sapiens) (UniProt O75469). In words: Human pregnane X receptor (PXR) small molecule agonists, qHTS assay (AID 1346982). Further: nearly all actives have a fitted effect of over 35% in size. The method, boiled down: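 Tox21 qHTS; PXR-Luc HepG2; compounds pinned from DMSO; 24 hr, 37 C; ONE-Glo luciferase detection, 30 min room temperature.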
Nuclear receptor subfamily 1 group I member 2 (Homo sapiens), sequence (O75469 whole entry, looked up): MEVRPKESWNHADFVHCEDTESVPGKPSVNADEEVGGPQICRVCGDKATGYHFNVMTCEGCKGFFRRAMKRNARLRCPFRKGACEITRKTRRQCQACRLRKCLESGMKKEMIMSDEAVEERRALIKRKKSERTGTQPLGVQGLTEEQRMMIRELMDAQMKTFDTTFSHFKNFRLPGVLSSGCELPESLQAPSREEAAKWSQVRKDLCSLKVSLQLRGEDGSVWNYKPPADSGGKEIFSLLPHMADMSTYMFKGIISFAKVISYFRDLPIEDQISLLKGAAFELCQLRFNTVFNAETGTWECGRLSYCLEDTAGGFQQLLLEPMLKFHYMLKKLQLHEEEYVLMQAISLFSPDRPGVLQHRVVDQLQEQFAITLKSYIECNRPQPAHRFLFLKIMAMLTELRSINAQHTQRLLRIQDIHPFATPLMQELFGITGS
The target in experiment [13] is Cytochrome P450 2D6 (Homo sapiens) (UniProt P10635). In words: Cytochrome P450 Family 2 Subfamily D Member 6 (CYP2D6) small molecule antagonists: luciferase reporter qHTS assay (AID 1671196). Further: nearly all actives have a fitted effect of over 50% in size. Further: potency means the concentration at half of the fitted maximal effect. On activity change, negative = inhibition: series mostly up to about 120 µM. The method, boiled down: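 Room-temperature luminescent CYP2D6 activity assay: compound preincubated 10 min with enzyme–substrate mix, NADPH-initiated reaction 1 h, detection reagent 20 min before reading.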
Cytochrome P450 2D6 (Homo sapiens), sequence (P10635 whole entry, looked up): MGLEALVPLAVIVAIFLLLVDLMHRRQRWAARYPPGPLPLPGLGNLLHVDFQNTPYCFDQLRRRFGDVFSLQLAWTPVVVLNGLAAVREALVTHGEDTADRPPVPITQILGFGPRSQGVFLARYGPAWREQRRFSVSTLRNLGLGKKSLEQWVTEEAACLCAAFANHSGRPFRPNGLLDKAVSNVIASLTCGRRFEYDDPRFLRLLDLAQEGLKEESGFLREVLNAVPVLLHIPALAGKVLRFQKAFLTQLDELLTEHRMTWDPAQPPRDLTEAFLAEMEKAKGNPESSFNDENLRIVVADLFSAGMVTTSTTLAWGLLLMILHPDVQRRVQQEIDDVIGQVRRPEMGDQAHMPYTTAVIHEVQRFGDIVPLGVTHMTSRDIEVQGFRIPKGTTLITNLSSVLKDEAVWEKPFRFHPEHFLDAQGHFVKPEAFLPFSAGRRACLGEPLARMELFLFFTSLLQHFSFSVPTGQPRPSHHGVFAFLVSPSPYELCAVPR
(Reporter assays use an easily measured gene product as a stand-in for the process of interest.)

In experiment [14] the target is Cytochrome P450 2C19 (Homo sapiens) (UniProt P33261). Briefly: Cytochrome P450 Family 2 Subfamily C Member 19 (CYP2C19) small molecule antagonists: luciferase reporter qHTS assay (AID 1671197). Further: nearly all actives have a fitted effect of over 65% in size. Further: potency means the concentration at half of the fitted maximal effect. On activity change, negative = inhibition: series mostly up to about 120 µM. Summed up:
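Inhibition of CYP2C19 was scored from loss of luminescence in a P450-Glo proluciferin substrate assay, NADPH-started and run 1 h at 37C, with ketoconazole as positive control.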

In experiment [15] the target is Cytochrome P450 2C9 (Homo sapiens) (UniProt P11712). Briefly: Cytochrome P450 Family 2 Subfamily C Member 9 (CYP2C9) small molecule antagonists: luciferase reporter qHTS assay (AID 1671198). Further: nearly all actives have a fitted effect of over 50% in size. Further: potency means the concentration at half of the fitted maximal effect. On activity change, negative = inhibition: series mostly up to about 120 µM. The method, boiled down:
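CYP2C9 activity was measured with a P450-Glo proluciferin substrate. Enzyme–substrate mix was held with compound for 10 min at room temperature, then NADPH regeneration solution was added for 1 h at 37C. Luciferin product was read as luminescence.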

Experiment [16] is described as follows: qHTS assay to identify small molecule agonists of the progesterone receptor (PR) signaling pathway - cell viability counter screen (AID 1346799; calls by dose curve; further: nearly all actives have a fitted effect of over 45% in size). The method, boiled down:
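Cytotoxicity measured by CellTiter-Glo luminescence (30 min, RT) in the same wells as the PR beta-lactamase agonist read. Those HEK293T cells had 16 h compound treatment at 37 C in 2% charcoal-stripped FBS medium.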

The target in experiment [17] is Nuclear receptor subfamily 1 group I member 2 (Rattus norvegicus) (UniProt Q9R1A7). In words: Rat pregnane X receptor (rPXR) activation by small molecules, qHTS assay (AID 1346983). Further: nearly all actives have a fitted effect of over 20% in size. To be noted: rPXR luciferase reporter cells, One-Glo luminescence, 24 h; active compounds read high. Summed up: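 Cell-based rPXR luciferase reporter assay, 2,000 cells per well, rested 5hr at 37 C before compound addition in DMSO, then 24 hr at 37 C. One-Glo reagent was added and luminescence read after 30 min at room temperature.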
Nuclear receptor subfamily 1 group I member 2 (Rattus norvegicus), sequence (Q9R1A7 whole entry, looked up): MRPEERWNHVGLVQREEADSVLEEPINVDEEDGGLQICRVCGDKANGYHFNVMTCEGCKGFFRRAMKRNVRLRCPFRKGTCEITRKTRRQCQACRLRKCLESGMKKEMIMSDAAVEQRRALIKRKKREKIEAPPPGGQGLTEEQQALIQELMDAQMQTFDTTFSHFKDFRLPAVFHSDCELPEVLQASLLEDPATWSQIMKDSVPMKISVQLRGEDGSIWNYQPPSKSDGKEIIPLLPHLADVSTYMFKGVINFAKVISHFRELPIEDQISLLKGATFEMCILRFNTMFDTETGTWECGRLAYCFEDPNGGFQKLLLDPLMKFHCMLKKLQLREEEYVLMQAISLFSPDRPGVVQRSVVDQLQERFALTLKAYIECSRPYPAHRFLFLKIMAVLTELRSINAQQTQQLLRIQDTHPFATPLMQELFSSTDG

Experiment [18] addresses Nuclear receptor subfamily 1 group I member 2 (Homo sapiens) (UniProt O75469). In words: CYP3A4 induction through human pregnane X receptor (PXR) by small molecules, qHTS assay (AID 1346984). Further: nearly all actives have a fitted effect of over 40% in size. Summed up:
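Cells (DPX-2; HepG2 with PXR element plus CYP3A4-promoter luciferase) settled 5hr, then were treated 24hr at 37C. A 3hr, 3uM-final Luciferin-IPA step preceded luminescence measurement with One-Glo.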

The target is the same in experiment [19]. In words: Human pregnane X receptor (PXR) activation by small molecules, qHTS assay (AID 1346985). Further: nearly all actives have a fitted effect of over 40% in size. The method, boiled down:
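DPX-2 cells (HepG2 co-transfected with a PXR response element and a CYP3A4-promoter luciferase construct) were seeded at 2,000 per well, rested 5 hr at 37C, then exposed to DMSO-dissolved compounds for 24 hr. Activation was read as luciferase luminescence.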

Experiment [20] can be described thus: Caspase-3/7 induction in CHO-K1 cells by small molecules, qHTS cell viability counter screen (AID 1346979). Further: nearly all actives have a fitted effect of over 35% in size. Further: potency means the concentration at half of the fitted maximal effect. The method, boiled down: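 Cytotoxicity counter screen: CellTiter-Fluor added to compound-treated wild-type CHO-K1 cells at 16 h (37C, 5% CO2), fluorescence measured 1 h later; same wells as caspase-3/7 measurement.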
On the % scale 0 is the no-effect control and ±100 the full control effect.

Cytochrome P450 2C9 (Homo sapiens), sequence (P11712 whole entry, looked up): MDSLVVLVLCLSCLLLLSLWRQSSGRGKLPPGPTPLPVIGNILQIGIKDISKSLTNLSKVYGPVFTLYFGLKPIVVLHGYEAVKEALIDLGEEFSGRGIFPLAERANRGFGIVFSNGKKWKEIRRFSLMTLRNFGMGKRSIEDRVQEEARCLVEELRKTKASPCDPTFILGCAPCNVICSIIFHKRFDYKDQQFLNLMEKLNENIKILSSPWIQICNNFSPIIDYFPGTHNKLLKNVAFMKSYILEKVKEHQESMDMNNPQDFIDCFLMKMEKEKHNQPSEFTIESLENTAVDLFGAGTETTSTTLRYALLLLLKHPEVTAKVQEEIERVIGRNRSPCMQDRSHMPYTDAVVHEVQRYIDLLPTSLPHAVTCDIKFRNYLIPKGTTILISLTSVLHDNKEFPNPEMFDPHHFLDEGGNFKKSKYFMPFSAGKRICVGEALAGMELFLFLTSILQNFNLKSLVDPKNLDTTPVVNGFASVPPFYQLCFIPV
Progesterone receptor (Homo sapiens), sequence (P06401 whole entry, looked up): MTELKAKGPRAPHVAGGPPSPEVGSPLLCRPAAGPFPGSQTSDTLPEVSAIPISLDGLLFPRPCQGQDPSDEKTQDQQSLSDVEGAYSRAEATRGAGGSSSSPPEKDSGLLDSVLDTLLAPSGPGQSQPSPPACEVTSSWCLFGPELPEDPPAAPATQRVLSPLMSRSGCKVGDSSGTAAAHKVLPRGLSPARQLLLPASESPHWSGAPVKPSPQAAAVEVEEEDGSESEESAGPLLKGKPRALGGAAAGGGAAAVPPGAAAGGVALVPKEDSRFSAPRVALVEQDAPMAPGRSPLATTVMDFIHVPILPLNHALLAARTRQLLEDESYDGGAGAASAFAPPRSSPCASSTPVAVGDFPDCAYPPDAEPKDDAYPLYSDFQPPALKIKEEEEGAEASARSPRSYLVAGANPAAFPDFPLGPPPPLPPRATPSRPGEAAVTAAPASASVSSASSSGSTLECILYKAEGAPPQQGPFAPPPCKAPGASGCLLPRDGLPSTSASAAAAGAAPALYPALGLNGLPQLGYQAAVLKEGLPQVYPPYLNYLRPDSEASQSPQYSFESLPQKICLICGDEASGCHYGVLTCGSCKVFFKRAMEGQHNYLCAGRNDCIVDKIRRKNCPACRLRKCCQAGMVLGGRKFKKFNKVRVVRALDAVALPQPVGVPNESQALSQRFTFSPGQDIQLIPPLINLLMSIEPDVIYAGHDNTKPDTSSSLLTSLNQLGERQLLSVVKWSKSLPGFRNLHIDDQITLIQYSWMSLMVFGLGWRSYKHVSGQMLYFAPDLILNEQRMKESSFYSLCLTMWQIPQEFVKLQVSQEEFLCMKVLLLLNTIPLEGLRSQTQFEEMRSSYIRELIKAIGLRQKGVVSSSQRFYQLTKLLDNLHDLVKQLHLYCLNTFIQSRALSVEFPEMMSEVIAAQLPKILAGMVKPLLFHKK
Cytochrome P450 2C19 (Homo sapiens), sequence (P33261 whole entry, looked up): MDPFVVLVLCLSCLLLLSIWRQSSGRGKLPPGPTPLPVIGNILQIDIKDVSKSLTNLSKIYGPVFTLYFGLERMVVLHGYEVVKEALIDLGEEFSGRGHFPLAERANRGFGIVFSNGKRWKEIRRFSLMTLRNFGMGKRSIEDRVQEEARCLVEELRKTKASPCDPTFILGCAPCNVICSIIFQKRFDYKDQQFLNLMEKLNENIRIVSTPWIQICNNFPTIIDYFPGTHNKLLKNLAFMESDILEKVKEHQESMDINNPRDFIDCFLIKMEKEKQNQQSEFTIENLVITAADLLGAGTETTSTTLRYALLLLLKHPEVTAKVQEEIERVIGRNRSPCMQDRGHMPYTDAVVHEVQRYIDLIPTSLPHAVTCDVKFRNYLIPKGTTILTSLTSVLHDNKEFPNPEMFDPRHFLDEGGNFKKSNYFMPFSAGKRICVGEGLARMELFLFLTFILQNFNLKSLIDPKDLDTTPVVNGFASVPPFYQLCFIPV

Take `CCCCCCCCCCCCCCCCCl`: the activity change, negative = inhibition in experiment [1] was 4.71% [at 18.9 µM]; in experiment [13], 0.322% [at 23.6 µM]; in experiment [14] it was -0.542% [at 23.6 µM]; in experiment [15], 1.72% [at 23.6 µM]. The activity change, negative = cytotoxicity in experiment [2] is -2.11% [at 18.9 µM]; in experiment [4] it was 1.73% [at 15.8 µM]; in experiment [8] it was 0.261% [at 19 µM]; in experiment [11], -0.832% [at 19 µM]. In experiment [3], the viability change, negative = cytotoxic was 1.48% [at 15.8 µM]. Further, the results for the activation in [5], in [7] and in experiment [12] were 0.675% [at 15.8 µM], -0.271% [at 11.8 µM] and -2.47% [at 19 µM], respectively. For the same compound, in experiment [6], the activity, negative = inhibition is 3.5% [at 10.5 µM]. The caspase activation in experiment [9] is -0.588% [at 19 µM]. Moreover, in [10], the caspase-3/7 activation is -1.24% [at 19 µM].
Regarding `N[C@@H]1CONC1=O`, the Potency result in [1], in [2], in experiment [16], in [3], in [4] and in experiment [9] was “inactive” throughout. The Potency entry in experiment [10], in [11], in [12], in experiment [18], in [19] and in [13] was “inactive” throughout. The Potency entry in experiment [14] and in [15] was “inactive” throughout. Also, in [5], the call was inactive. Besides, the max activation in experiment [17] was -2.48%.
Take `C=CC(=O)OCCCCCCOC(=O)C=C`: the Potency entry in [1], in experiment [2], in experiment [16], in [4], in experiment [6] and in experiment [7] was “inactive” in each case. Moreover, the Potency entry in [9], in [11] and in experiment [13] was “inactive” throughout. In experiment [5], the call was inactive. The Potency in experiment [20] was 43.8 µM (active) and 43.3 µM (active); in experiment [14], 39.9 µM (active); in [15], 64.1 µM (active) and 56.4 µM (active).
`c1ccc2n[nH]nc2c1`: the Potency result in [1], in experiment [2], in [16], in experiment [4], in experiment [9] and in experiment [20] was “inactive” each time. The Potency result in experiment [10], in experiment [11], in experiment [12], in [13], in [14] and in [15] was “inactive” each time. Moreover, the compound was called inactive in [5].
Turning to `CCN1CCCC1CNC(=O)c1cc(S(=O)(=O)CC)c(N)cc1OC` (stereo not given), the Potency entry in experiment [1], in experiment [2], in experiment [16], in experiment [4], in experiment [6] and in [7] was “inactive” each time. The Potency entry in experiment [9], in experiment [20], in experiment [10], in experiment [11], in [12] and in experiment [14] was “inactive” in each case. Moreover, the Potency entry in experiment [15] is “inactive”. Besides, the result in [5] was inactive. Moreover, the Potency in experiment [13] was 9.77 µM (active).
For `NC12CC3CC(CC(C3)C1)C2`, the Potency result in experiment [1], in [2], in experiment [16], in experiment [3], in [4] and in [9] was “inactive” throughout. The Potency result in experiment [10] and in experiment [11] was “inactive” throughout. Besides, the compound was classed as inactive in [5].
`Cc1cccc([N+](=O)[O-])c1C(=O)O`: the Potency entry in experiment [1], in [2], in experiment [16], in experiment [4], in experiment [9] and in experiment [20] was “inactive” each time. Further, the Potency entry in [10], in experiment [11], in [14] and in experiment [15] was “inactive” throughout. In experiment [5], the compound was called inactive. Also, in experiment [13], the Potency is 63.4 µM (active).
In the case of `c1ccc2c(c1)CCCC2C1=NCCN1` (stereo not given), the Potency result in experiment [1], in experiment [2], in experiment [16], in [4], in experiment [6] and in experiment [7] was “inactive” each time. Besides, the Potency entry in experiment [8], in [9], in experiment [20], in experiment [10] and in [11] was “inactive” throughout. In addition, the result in experiment [5] was inactive.
